# According to article PMC7862700, “An all-to-all approach to the identification of sequence-specific readers for epigenetic DNA modifications on cytosine”:
# Columns and labels:
# Assay in all cases: DAPPL (digital affinity profiling via proximity ligation, sequencing); 10 mM Tris-HCl pH 7.5, 50 mM NaCl, 1 mM DTT, 4% glycerol, room temperature, 30 min; GST-TFs on glutathione beads, 16-mer random dsDNA library, 0.1% formaldehyde crosslink after washing; high values mean tight binding
# Settings in all cases: protein: recombinant; tags: N-terminal GST; dsDNA, one strand shown
# ETV2 = target: T1, ETV2 (Homo sapiens, UniProt O00321 1-342)
# T1 sequence: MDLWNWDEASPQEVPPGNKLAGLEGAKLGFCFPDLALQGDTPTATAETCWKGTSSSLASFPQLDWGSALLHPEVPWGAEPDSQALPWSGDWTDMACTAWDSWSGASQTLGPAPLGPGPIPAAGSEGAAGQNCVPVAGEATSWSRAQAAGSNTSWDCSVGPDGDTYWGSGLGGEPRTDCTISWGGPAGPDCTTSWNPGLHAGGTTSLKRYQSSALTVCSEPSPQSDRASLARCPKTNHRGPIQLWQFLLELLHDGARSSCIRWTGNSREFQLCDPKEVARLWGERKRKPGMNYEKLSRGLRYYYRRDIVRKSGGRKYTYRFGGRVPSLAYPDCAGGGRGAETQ
# Outline: (§1)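 Pools were built from human transcription factors expressed in yeast as GST fusions, captured on glutathione beads and DNA-barcoded, along with a tag-only sample. Incubation with 200 nmole of a 16-mer random double-stranded DNA library lasted 30 min at room temperature in Tris/NaCl/DTT/glycerol buffer, and was followed by washing, 0.1% formaldehyde crosslinking, proximity ligation, PCR amplification and Illumina NextSeq500 sequencing. Binding signal is the quotient of each hexamer's read frequency for a factor and its frequency for the tag-only sample.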
# ELF3 = target: T2, ELF3 (Homo sapiens, UniProt P78545 1-371)
# T2 sequence: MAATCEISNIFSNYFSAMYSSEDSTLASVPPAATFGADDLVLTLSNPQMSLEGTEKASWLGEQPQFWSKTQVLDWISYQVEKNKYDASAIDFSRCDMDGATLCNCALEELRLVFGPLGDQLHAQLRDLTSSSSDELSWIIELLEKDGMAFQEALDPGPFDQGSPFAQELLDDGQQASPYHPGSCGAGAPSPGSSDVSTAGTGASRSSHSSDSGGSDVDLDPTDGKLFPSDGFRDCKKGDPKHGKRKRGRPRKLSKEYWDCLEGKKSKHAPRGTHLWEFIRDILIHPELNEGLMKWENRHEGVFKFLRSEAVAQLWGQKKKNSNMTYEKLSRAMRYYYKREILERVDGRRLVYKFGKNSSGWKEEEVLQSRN
# Outline: as §1
# ETV1 = ETV1 (Homo sapiens, UniProt P50549 1-477)
# Sequence of ETV1 (P50549 whole entry): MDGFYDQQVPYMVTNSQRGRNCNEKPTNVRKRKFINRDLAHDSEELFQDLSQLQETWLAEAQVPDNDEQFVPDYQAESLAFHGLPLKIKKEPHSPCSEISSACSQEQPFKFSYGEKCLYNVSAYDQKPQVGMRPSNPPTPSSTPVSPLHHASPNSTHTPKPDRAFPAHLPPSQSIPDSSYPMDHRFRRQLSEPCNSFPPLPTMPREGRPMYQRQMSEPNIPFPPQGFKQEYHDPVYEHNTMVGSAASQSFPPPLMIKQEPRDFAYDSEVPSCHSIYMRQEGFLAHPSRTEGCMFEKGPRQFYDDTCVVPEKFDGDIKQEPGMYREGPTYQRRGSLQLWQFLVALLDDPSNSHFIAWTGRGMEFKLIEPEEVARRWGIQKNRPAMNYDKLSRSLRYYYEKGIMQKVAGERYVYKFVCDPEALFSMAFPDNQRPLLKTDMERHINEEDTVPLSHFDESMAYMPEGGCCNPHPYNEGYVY
# Outline: as §1
# ERF = target: T3, ERF (Homo sapiens, UniProt P50548 1-548)
# T3 sequence: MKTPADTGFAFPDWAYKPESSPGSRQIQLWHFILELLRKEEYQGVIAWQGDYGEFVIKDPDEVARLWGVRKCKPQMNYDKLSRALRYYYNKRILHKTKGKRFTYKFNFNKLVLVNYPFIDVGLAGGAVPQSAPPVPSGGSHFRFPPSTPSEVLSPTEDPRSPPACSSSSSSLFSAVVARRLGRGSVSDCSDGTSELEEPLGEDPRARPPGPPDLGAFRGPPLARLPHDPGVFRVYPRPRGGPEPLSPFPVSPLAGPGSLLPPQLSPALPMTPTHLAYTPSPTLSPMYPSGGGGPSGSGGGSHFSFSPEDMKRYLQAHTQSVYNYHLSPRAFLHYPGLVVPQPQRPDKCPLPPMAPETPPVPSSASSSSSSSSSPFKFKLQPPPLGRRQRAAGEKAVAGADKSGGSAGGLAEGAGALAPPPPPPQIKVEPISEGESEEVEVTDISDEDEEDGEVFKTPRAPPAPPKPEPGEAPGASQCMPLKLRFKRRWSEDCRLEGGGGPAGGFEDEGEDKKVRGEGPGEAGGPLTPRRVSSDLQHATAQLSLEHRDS
# Outline: as §1
# ETV3L = target: T4, ETV3L (Homo sapiens, UniProt Q6ZN32 1-361)
# T4 sequence: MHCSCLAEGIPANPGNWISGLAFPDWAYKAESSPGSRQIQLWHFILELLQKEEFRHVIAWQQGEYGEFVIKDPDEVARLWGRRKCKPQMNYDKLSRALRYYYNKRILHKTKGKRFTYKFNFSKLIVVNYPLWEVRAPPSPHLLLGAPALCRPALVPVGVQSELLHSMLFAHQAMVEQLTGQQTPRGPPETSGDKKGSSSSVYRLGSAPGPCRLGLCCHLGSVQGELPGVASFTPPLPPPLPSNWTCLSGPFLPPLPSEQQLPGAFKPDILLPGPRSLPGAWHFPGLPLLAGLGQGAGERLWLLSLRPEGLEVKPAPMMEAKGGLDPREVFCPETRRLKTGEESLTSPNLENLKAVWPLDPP
# Outline: as §1
# ETS2 = target: T5, ETS2 (Homo sapiens, UniProt P15036 1-469)
# T5 sequence: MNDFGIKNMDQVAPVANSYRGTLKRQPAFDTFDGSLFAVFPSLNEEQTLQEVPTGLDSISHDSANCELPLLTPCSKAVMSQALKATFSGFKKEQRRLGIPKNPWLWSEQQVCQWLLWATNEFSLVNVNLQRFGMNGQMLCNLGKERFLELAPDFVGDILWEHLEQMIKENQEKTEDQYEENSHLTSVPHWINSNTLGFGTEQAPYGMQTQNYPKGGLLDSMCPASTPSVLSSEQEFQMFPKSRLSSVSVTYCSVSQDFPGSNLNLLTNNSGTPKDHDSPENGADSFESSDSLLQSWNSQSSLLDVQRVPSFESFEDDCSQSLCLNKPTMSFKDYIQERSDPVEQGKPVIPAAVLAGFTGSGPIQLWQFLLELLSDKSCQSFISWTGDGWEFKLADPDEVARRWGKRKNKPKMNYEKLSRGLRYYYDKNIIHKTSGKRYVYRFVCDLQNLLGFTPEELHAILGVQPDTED
# Outline: as §1
# SPDEF = target: T6, SPDEF (Homo sapiens, UniProt O95238 1-335)
# T6 sequence: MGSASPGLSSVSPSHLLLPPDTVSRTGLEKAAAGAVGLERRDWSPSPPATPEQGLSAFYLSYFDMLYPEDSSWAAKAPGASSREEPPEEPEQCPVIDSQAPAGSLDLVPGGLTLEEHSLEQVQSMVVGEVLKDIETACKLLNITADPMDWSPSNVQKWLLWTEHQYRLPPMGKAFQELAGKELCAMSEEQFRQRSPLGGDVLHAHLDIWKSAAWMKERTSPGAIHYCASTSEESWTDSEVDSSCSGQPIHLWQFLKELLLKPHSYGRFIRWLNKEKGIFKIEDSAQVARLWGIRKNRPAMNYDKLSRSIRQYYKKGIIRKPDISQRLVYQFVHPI
# Outline: as §1
# ETV7 = target: T7, ETV7 (Homo sapiens, UniProt Q9Y603 1-341)
# T7 sequence: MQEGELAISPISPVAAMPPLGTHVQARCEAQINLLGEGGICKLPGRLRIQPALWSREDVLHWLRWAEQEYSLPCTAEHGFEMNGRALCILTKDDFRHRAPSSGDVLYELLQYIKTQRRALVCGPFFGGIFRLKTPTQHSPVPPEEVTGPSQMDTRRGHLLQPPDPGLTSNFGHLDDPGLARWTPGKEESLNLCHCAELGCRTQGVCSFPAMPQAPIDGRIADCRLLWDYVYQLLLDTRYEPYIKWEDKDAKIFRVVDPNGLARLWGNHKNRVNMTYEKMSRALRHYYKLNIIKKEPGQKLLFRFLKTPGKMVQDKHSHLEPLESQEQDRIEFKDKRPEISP
# Outline: as §1
# ETV3 = target: T8, ETV3 (Homo sapiens, UniProt P41162-2 1-143)
# T8 sequence: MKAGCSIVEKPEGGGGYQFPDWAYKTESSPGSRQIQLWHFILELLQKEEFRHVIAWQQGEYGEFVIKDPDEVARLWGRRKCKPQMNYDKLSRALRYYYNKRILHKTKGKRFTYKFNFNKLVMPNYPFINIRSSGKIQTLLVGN
# Outline: as §1
# ETV6 = ETV6 (Homo sapiens, UniProt P41212 1-452)
# Sequence of ETV6 (P41212 whole entry): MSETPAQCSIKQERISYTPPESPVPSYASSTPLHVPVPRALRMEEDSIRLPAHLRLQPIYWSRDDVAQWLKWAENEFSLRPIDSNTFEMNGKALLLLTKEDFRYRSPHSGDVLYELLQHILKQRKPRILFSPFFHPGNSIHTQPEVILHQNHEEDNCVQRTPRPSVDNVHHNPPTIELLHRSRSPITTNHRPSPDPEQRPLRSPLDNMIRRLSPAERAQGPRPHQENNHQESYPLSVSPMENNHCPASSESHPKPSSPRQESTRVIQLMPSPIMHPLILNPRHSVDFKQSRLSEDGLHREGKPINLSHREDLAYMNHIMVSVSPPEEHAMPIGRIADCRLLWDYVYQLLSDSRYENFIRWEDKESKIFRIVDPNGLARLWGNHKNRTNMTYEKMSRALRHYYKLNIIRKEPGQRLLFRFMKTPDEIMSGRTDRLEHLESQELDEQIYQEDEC
# Outline: as §1
sequence,measurement,setting,value
GTACCC,binding signal,ETV2,"1.11 fold enrichment (6-mer frequency, TF over GST control)"
same,binding signal,ELF3,"1.17 fold enrichment (6-mer frequency, TF over GST control)"
same,binding signal,ETV1,"1.11 fold enrichment (6-mer frequency, TF over GST control)"
same,binding signal,ERF,"1.13 fold enrichment (6-mer frequency, TF over GST control)"
same,binding signal,ETV3L,"1.16 fold enrichment (6-mer frequency, TF over GST control)"
same,binding signal,ETS2,"1.12 fold enrichment (6-mer frequency, TF over GST control)"
same,binding signal,SPDEF,"1.14 fold enrichment (6-mer frequency, TF over GST control)"
same,binding signal,ETV7,"1.06 fold enrichment (6-mer frequency, TF over GST control)"
same,binding signal,ETV3,"1.06 fold enrichment (6-mer frequency, TF over GST control)"
same,binding signal,ETV6,"1.13 fold enrichment (6-mer frequency, TF over GST control)"
